High-throughput results as filed in PubChem BioAssay.
An excerpt weighted towards active compounds, which were near 21% of everything screened.
Shiga inhibitor = inhibitors of Shiga toxin in Vero cells; inhibition, % at 38.7 µM; Vero cells, Shiga toxin protein synthesis inhibition reporter; hit rate 9.2% among 290,000; AID 2315; in the data active = inhibition mostly above about 28%, no sharp cut-off; inactive = mostly below about 43%; note: 0% is about no effect
FBPA Giardia inh = inhibitors of Giardia lamblia fructose-1,6-bisphosphate aldolase. A8B2U2. purified Giardia FBPA. Potency, µM (doses to about 59.6 µM), without a hit: at the highest dose activity, negative = inhibition, usual class: inhibitors. hit rate 0.71% among 290,000; note: potency is the fitted concentration of half-maximal effect; % is set by controls: 0 for no effect and ±100 for the full control effect; nearly all actives have a fitted effect of over 55% in size
Target sequence (A8B2U2 whole entry, looked up): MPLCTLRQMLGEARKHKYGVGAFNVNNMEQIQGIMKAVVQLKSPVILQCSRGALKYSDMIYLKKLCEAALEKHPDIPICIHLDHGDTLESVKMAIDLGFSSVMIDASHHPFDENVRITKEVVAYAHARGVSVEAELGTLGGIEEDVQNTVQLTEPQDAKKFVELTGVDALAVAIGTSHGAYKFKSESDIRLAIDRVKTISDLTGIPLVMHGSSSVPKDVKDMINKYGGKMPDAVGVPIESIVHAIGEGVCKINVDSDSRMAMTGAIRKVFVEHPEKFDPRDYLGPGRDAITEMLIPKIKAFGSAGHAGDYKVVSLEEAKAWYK
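40 nM FBPA preincubated 10 min at RT with compound (up to 57.5 uM final), then substrate plus GAPDH/TPI/NAD/arsenate coupling and diaphorase/resazurin added. Fluorescence read after 20 min at RT, 525/598 nm.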
NS1 function inh = inhibitors of influenza NS1 protein function | Potency, µM (titrated, usually from 46.1 µM), without a hit: at the highest dose activity, positive = more growth | hit rate 0.4% among 270,000; calls by dose curve; note: potency is the fitted concentration of half-maximal effect; actives are rising curves; nearly all actives have a fitted effect of over 50% in size
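Compounds were scored for reversing the slow growth caused by influenza A NS1 in S. cerevisiae, measured by optical density at 600 nm. Assay medium contained 2% galactose at pH 6.0; NS1-free yeast of the same strain were the positive control.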
Pf growth 96h = P. falciparum growth inhibition at 96 hours; P. falciparum luciferase reporter growth, 96 h; Potency, µM (doses to about 28.7 µM), inactives show at the top dose activity change, negative = inhibition, usual class: inhibitors; hit rate 6.9% among 320,000; AID 504834; note: potency is the fitted concentration of half-maximal effect; % is set by controls: 0 for no effect and ±100 for the full control effect
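Parasite growth measured via integrated firefly luciferase reporter in P. falciparum. Infected erythrocytes at 2% hematocrit, 0.05% parasitemia final were treated 96 hours at 37 C under 5% CO2, and luminescence was read.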
Cycloheximide cs = counter-screen for Shiga toxin inhibitors: cycloheximide protein synthesis inhibition. cell reporter, cycloheximide protein synthesis inhibition counterscreen. AID 2314. hit rate 12% among 300,000. max response, %; in the data active = max response mostly above about 13%, no sharp cut-off; inactive = mostly below about 14%; note: read at 38.3 µM for the half of the compounds with a filed dose; 0% is about no effect
Pf growth 48h = P. falciparum growth inhibition at 48 hours (one generation); P. falciparum luciferase growth in erythrocytes, 48 h; Potency, µM (highest dose often 28.7 µM), without a hit: top-dose activity change, negative = inhibition, actives largely listed as inhibitors; hit rate 5.9% among 310,000; note: potency is the fitted concentration of half-maximal effect; % is set by controls: 0 for no effect and ±100 for the full control effect
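First compound was added to culture medium, then infected red cells at 0.1% parasitemia and 2% hematocrit (final). After incubation at 37 C under 5% CO2, luciferase detection reagent was dispensed and light output recorded.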
The depositor's hits bear a star; i = inactive; ? = inconclusive; · = no result given; [ ] = dose if it differs, or a comment. Unless noted, calls come from the whole dose curve; as a rule, active = well fitted curve in the direction sought with a large enough effect; inconclusive = small, poorly fitted or top-dose-only effect, or another doubt; inactive = no such curve, though single readings can be large; an effect the other way counts as inactive or inconclusive.

SMILES	Shiga inhibitor	FBPA Giardia inh	NS1 function inh	Pf growth 96h	Cycloheximide cs	Pf growth 48h
CCCCCC(=O)N/N=C/c1ccc([N+](=O)[O-])o1	28	-10%	·	·	9	·
Cc1cc(=O)n2nc(-c3ccccc3)sc2n1	61*	0%	-10%	·	38*	101%
C=C(C)COc1ccc(-c2nc(N)ncc2-c2ccc(Br)cc2)c(O)c1	3	-2%	11%	?	0	8.3µM*
O=C(NCc1ccco1)c1cccc(-c2nnc(-c3ccccc3)o2)c1	49*	6%	-64%	·	22*	?
Cc1ccc(CNC(=O)[C@H](Cc2ccccc2)NC(=O)C2CCNCC2)cc1	-6	?	-14%	18%	-1	2%
CCOc1ccc(NC(=S)/C(=C(\[O-])c2ccc(C)c([N+](=O)[O-])c2)[n+]2ccccc2)cc1	41*	-5%	2%	·	33*	?
COc1cccc(N(C(=O)c2nc3nccc(C)n3n2)c2nc3ccccc3s2)c1	67	0%	-17%	i	27*	140%
CC(=O)c1ccc(S(=O)(=O)NCCC(=O)NC(C)c2ccncc2)cc1 (centres undefined)	·	·	·	-8%	·	-19%
COc1ccc(-c2ncncc2-c2ccc(Cl)cc2)c(O)c1	-8	1%	-7%	7.4µM*	-2	8.3µM*
O=C(C[C@H]1C(=O)N(Cc2ccccc2)C[C@@H]1Cc1ccccc1)Nc1ccccc1	-2	-1%	-31%	13µM*	8	0%
COc1nc(C)ccc1-c1noc(-c2cccs2)n1	140*	-4%	-3%	65%	58*	52%
Cc1cc2cc(C)c(SCC(=O)NCc3ccco3)nc2cc1C	-8	5%	-7%	9%	-2	?
COC(=O)c1ccc(-c2noc(CN(C)CCC3CCCCO3)n2)cc1 (centres undefined)	31	18µM*	-49%	?	16*	-29%
Cc1cccc(NC(=O)c2cccc(NC(=O)c3ccccc3)c2)n1	8	9%	-36%	13µM*	-3	0%
CN1C(=O)/C(=C2\SC(=S)N(CCCCCC(=O)O)C2=O)c2ccccc21	-15	-1%	1%	?	-2	-17%
CC(=O)Nc1ccc(OC(=O)c2cccnc2)cc1	-12	1%	-4%	1.2µM*	-1	?
CCCCCNCc1ccc(Cl)cc1	25	0%	3%	105%	17	5%
c1ccc2[nH]c(SCc3cscn3)nc2c1	65*	-21%	-10%	?	35*	61%
COc1cc(C)ccc1OCCCOc1ccccc1Br	110*	4%	-13%	122%	64*	79%
Cc1c(NC(=O)c2c(N)n(-c3ccccc3)c3nc4ccccc4nc23)c(=O)n(-c2ccccc2)n1C	-4	-7%	3%	-2%	-6	-10%
COC(=O)C12CC3=CC(CC3=O)Cc3ccccc3[C@@H]1CNC2=O (some centres undefined)	·	1%	·	·	·	·
CCc1nn2c(=O)c(S(=O)(=O)Nc3ccc(C(C)C)cc3)c(C)nc2s1	-6	6%	13%	-2%	-1	-25%
O=S(=O)(c1ccccc1)N1CCC[C@@]2(CCN(c3ccccc3)C2)C1	·	-7%	·	·	·	·
COc1cccc(C2CC(=O)N3CN(c4cccc(Cl)c4C)CSC3=C2C#N)c1OC (centres undefined)	-15	?	-34%	0.93µM*	-7	·
Cc1ccc(NC(=O)CCC(=O)c2cccs2)cc1	52	-3%	-9%	272%	16*	·
SMILES	Shiga inhibitor	FBPA Giardia inh	NS1 function inh	Pf growth 96h	Cycloheximide cs	Pf growth 48h
CC(=O)Nc1cccc(/C(C)=N/NC(=S)NC(C)C)c1	67*	-10%	·	49%	28*	28%
COC(=O)Cn1cnc2c(cnn2-c2ccc(C)cc2)c1=O	69*	2%	3%	12%	48*	0%[0.00184 µM]
CCC(C(=O)NCc1ccco1)n1nc(C)c2c(C)n(-c3ccccc3)nc2c1=O (centres undefined)	-6	·	17%	15µM*	-8	-14%
COc1ccc(C2Nc3ccccc3C(=O)N2NC(C)=O)cc1OC (centres undefined)	28	-2%	·	124%	12	22%
CC(=O)N1c2ccc(S(=O)(=O)N3CCCC3C(=O)NCc3ccccc3Cl)cc2CC1C (centres undefined)	2	9%	6%	-27%	-2	?
CC(=O)N1c2ccc(S(=O)(=O)NCC3CCC(C(=O)NC4CCC(C)CC4)CC3)cc2CC1C (centres undefined)	-8	8%	-8%	?	-2	13µM*
COc1ccc(/C=C(/NC(=O)c2ccco2)C(=O)N2CCOCC2)cc1	-11	·	-4%	?	-4	22%
CCOC(=O)CSC1=NC(=O)/C(=C\c2ccc(Cl)cc2)S1	104*	15%	-186%	-1%	34*	32%
COc1ccc(CCN(C(=O)C(F)(F)F)C(C(=O)NC2CCCCC2)c2ccc(C)s2)cc1 (centres undefined)	-3	7%	7%	8.3µM*	-4	?
COCCn1c(SCC(=O)N(C)C2CCS(=O)(=O)C2)nc2ccccc2c1=O (centres undefined)	-18	0%	4%	14%	2	-2%
NC(=O)c1c(NC(=O)C2CC=CCC2C(=O)O)sc2c1CCCCC2 (centres undefined)	-5	0%	0%	?	-2	0%
Cc1ccc(C)c2c1N(Cc1ccccc1)C(=O)C21OCCO1	4	0%	8%	?	-3	-17%
Cc1cccc(N2CCN(C(=O)COc3ccc4c(c3)CCC4)CC2C)c1 (centres undefined)	·	·	·	-20%	·	-4%
CCS(=O)(=O)n1nc(-c2ccc(Cl)cc2)nc1SC	87*	-1%	0%	232%	62*	58%
O=C(NCc1ccco1)c1ccc(CS(=O)(=O)Cc2ccc(Cl)cc2)o1	-1	?	-9%	12%	-4	-18%
CCOc1cccc(-c2c(C(=O)N/N=C(\C)c3cccnc3)nnn2-c2nonc2N)c1	-17	·	7%	?	-8	4%
COc1cc(C(=O)N=C2SC3CS(=O)(=O)CC3N2c2ccccc2)cc(OC)c1OC (centres undefined)	-5	5%	-13%	34%	-2	18%
COc1ccc(S(=O)(=O)N2CCC(C(=O)NC3CCCCC3C)CC2)cc1 (centres undefined)	3	-2%	-13%	-21%	5	-29%
Cc1ccccc1-c1cc(N(C)C)ncn1	·	1%	·	·	·	·
COc1cc(C(=O)NNC(=O)COc2cccc(F)c2)ccc1OCC(=O)N1CCOCC1	·	·	·	-10%	·	12%
COC(=O)c1ccc(C(/C=C/[C@@H](C)C(=O)NCCN2CCCC2)NC(=O)OCc2ccccc2)cc1 (some centres undefined)	·	5%	·	·	·	·
N#Cc1c(NC(=O)c2nc3ncccn3n2)sc2c1CCCCC2	58*	?	-4%	13%	30*	79%
CCCCCC(=O)Nc1ccc2ccccc2c1	61*	-27%	4%	83%	50*	66%
CCCCCCCNC(=O)C1(CC2CC(c3ccc(Cl)cc3)=NO2)CCN(C(=O)Cc2ccc(F)cc2)CC1 (centres undefined)	-1	0%	11%	12µM*	2	1%
CC(=O)Nc1ccc(C(=O)NCCCOC(C)C)cc1	4	4%	-4%	57%	1	-1%
COc1ccc(C2Nc3ccccc3C(=O)N2c2ccccc2)cc1COc1ccccn1 (centres undefined)	15	0%	-1%	?	8	?
COc1cc(C)ccc1OCCON1C(=O)CCC1=O	55	0%	6%	-8%	32*	20%
